Data taken from PubChem BioAssay (NCI).
“And” between values parts separate entries of the source, which are not always exact repeats. Equal entries are not always repeated. Compounds without any hit were thinned out: in the full panel of roughly 79,000, 15% have a hit. More than one record can exist for a structure, and the calls need not agree. The source made the active and inactive calls. Cut-off read from the data, not from the text of the source: active = growth inhibition above about 70%; inactive = the rest.

Tests used:
[1] = NCI Yeast Anticancer Drug Screen. Data for the rad50 strain (AID 155);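 note: 0% = growth of vehicle-only cultures of the same strain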; conditions: S. cerevisiae rad50 strain growth inhibition, stronger effect = higher value
In short: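 Growth of the mutant yeast was measured after compound exposure and referenced to vehicle-treated cultures.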

[2] = NCI Yeast Anticancer Drug Screen. Data for the mec2-1 strain (AID 157); conditions: S. cerevisiae mec2-1 strain, stronger effect = higher value
In short: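 Cells of the genetically defined mec2-1 yeast strain are incubated with test compound. Inhibition of growth is calculated against vehicle-treated controls.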

[3] = NCI Yeast Anticancer Drug Screen. Data for the sgs1 mgt1 strain (AID 161);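 note: 0% = growth of cultures given vehicle only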; conditions: S. cerevisiae sgs1 mgt1 strain, stronger effect = higher value
In short: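 Mutant yeast exposed to compound; growth scored against vehicle-only wells.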

[4] = NCI Yeast Anticancer Drug Screen. Data for the cln2 rad14 strain (AID 165);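 note: 0% = growth equal to vehicle treated cultures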; conditions: S. cerevisiae cln2 rad14 strain, stronger effect = higher value
In short: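 The screen exposed genetically defined yeast (cln2 rad14) to test compounds and scored growth inhibition relative to vehicle-treated controls.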

[5] = NCI Yeast Anticancer Drug Screen. Data for the bub3 strain (AID 167); conditions: S. cerevisiae bub3 mutant strain, stronger effect = higher value
In short: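 Whole-cell yeast assay. The mutant strain was incubated with compounds, and growth inhibition was determined by comparison with vehicle-treated cells.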

[6] = NCI Yeast Anticancer Drug Screen. Data for the mlh1 rad18 strain (AID 175); conditions: S. cerevisiae mlh1 rad18 strain growth inhibition, stronger effect = higher value
In short: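 Compound-treated yeast growth, normalised to vehicle controls. Strain bears defined DNA repair mutations.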

[7] = NCI Yeast Anticancer Drug Screen. Data for the wt2 strain (AID 169);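 note: 0% = growth of vehicle-treated yeast cultures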; conditions: S. cerevisiae wt2 strain growth inhibition, stronger effect = higher value
In short: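 Steps: yeast strain treated with compound; growth recorded; inhibition calculated relative to cultures given vehicle alone.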

[8] = at 5.0 µM (retest, dose inferred, filed as 0.5)
[9] = at 50.0 µM (retest, dose inferred, filed as 5.0)

Measured: growth inhibition

COc1ccc2nc(C)cc(NCCCCCCCCCNc3cc(C)nc4ccc(OC)cc34)c2c1
active: [1]; [9] 94% | [1]; at 50.0 µM 83.4% | [2]; [9] 94% | [2]; at 50.0 µM 87.9% | [3]; [9] 96% | [3]; at 50.0 µM 80.8% | [4]; [9] 75% | [4]; at 50.0 µM 71% | [5]; [9] 88% | [5]; at 50.0 µM 78.5% | [6]; [9] 93%
inactive: [1]; [8] -17% | [2]; [8] -30% | [3]; [8] -2% | [4]; [8] -11% | [5]; [8] -40% | [6]; [8] -21%

CC[N+](C)(C)c1ccccc1
inactive: [1]; [8] 42% | [1]; at 50.0 µM 61.8% | [2]; [8] 48% | [2]; at 50.0 µM 26.7% | [3]; [8] -40% | [3]; [9] 1% | [3]; at 50.0 µM 48.2% | [4]; [8] 46% | [4]; [9] 24% | [4]; at 50.0 µM 17.9% | [5]; [8] -1% | [5]; [9] 28% | [7]; at 1.2 µM -24% | [7]; at 3.7 µM -23% | [7]; at 11.0 µM -25% | [7]; at 33.0 µM -16% | [7]; at 100.0 µM -24% | [6]; [8] 45% | [6]; at 50.0 µM 28.9%
active: [1]; [9] 90% | [2]; [9] 93% | [5]; at 50.0 µM 74.2% | [6]; [9] 82%

NS(=O)(=O)c1ccc(Nc2c3ccccc3nc3c(C(=O)N4CCN(CCO)CC4)cccc23)cc1
inactive: [1]; [8] 61% | [1]; [9] 61% | [1]; at 50.0 µM 38.6% | [2]; [8] 39% | [2]; [9] 39% | [2]; at 50.0 µM 40.7% | [3]; [8] 60% | [3]; [9] 60% | [3]; at 50.0 µM 24.4% | [4]; [8] 25% | [4]; [9] 25% | [4]; at 50.0 µM 29.9% | [5]; [8] 32% | [5]; [9] 32% | [5]; at 50.0 µM 23.9%

[N-]=[N+]=CC(=O)OCC1NC(=O)C(COC(=O)C=[N+]=[N-])NC1=O (stereo unspecified)
-10.3% (inactive) and 80.2% (active): [1]; at 50.0 µM
12.6% (inactive) and 71.3% (active): [3]; at 50.0 µM
3.8% (inactive) and 85.3% (active): [5]; at 50.0 µM
6.1% (inactive) and 76% (active): [4]; at 50.0 µM
inactive: [1]; [8] 5% | [1]; [9] -1% | [2]; [8] 2% | [2]; [9] 6% | [3]; [8] -1% | [3]; [9] 3% | [4]; [8] -2% | [4]; [9] -7% | [5]; [8] -1% | [5]; [9] -2%
-20.1% (inactive) and 85.7% (active): [2]; at 50.0 µM

Nc1ccccc1Oc1ccc(Cl)cc1Cl
active: [1]; at 50.0 µM 92% | [2]; at 50.0 µM 92.7% | [3]; [9] 98% | [3]; at 50.0 µM 93% | [4]; [9] 98% | [4]; at 50.0 µM 92.3% | [5]; [9] 95% | [5]; at 50.0 µM 92.3% | [7]; at 33.0 µM 95% | [7]; at 100.0 µM 99% | [6]; at 50.0 µM 92%
inactive: [1]; [8] 27% | [1]; [9] 48% | [2]; [8] 37% | [2]; [9] 61% | [3]; [8] -21% | [4]; [8] 22% | [5]; [8] -18% | [7]; at 1.2 µM -3% | [7]; at 3.7 µM -16% | [7]; at 11.0 µM -8% | [6]; [8] 15% | [6]; [9] 59%

CCOC(=O)c1c[nH]c2cc(C(F)(F)F)ccc2c1=O
active: [1]; [9] 93% | [2]; [8] 74% | [2]; [9] 96% | [6]; [9] 99%
inactive: [1]; [8] 52% | [1]; at 50.0 µM 52% | [2]; at 50.0 µM -0.25% | [3]; [8] -23% | [3]; [9] -11% | [3]; at 50.0 µM 26.3% | [4]; [8] 9% | [4]; [9] 24% | [4]; at 50.0 µM 9.15% | [5]; [8] 22% | [5]; [9] 2% | [5]; at 50.0 µM 69.9% | [7]; at 1.2 µM -3% | [7]; at 3.7 µM -8% | [7]; at 11.0 µM -9% | [7]; at 33.0 µM -10% | [7]; at 100.0 µM -10% | [6]; [8] 56% | [6]; at 50.0 µM 1.5%

c1ccc2nc3c(ccc4ccccc43)cc2c1
active: [1]; at 50.0 µM 86% | [2]; at 50.0 µM 75.9% | [3]; [9] 94% | [3]; at 50.0 µM 84.5% | [4]; [9] 91% | [5]; [9] 99% | [5]; at 50.0 µM 84% | [7]; at 33.0 µM 94% | [7]; at 100.0 µM 89% | [6]; at 50.0 µM 83%
inactive: [1]; [8] 22% | [1]; [9] 31% | [2]; [8] 41% | [2]; [9] 45% | [3]; [8] -17% | [4]; [8] 5% | [4]; at 50.0 µM 68.7% | [5]; [8] 0% | [7]; at 1.2 µM 18% | [7]; at 3.7 µM 16% | [7]; at 11.0 µM 64% | [6]; [8] 20% | [6]; [9] 49%

C=C1CC2(CC(c3ccccc3C)OC(c3ccccc3C)C2)OC1=O (stereo unspecified)
active: [1]; [9] 85% | [1]; at 50.0 µM 77.7% | [2]; [9] 94% | [2]; at 50.0 µM 83.7% | [3]; [8] 76% | [3]; [9] 83% | [3]; at 50.0 µM 84.1% | [4]; [8] 83% | [4]; [9] 91% | [4]; at 50.0 µM 84% | [5]; [8] 74% | [5]; [9] 87% | [5]; at 50.0 µM 78.4% | [6]; [8] 80% | [6]; [9] 90%
inactive: [1]; [8] 54% | [2]; [8] 53%
